{
  "source": "PubChem BioAssay (NCI)",
  "note": "This is part of a sample that, as a whole, favours compounds with a hit. Of some 83,000 tested, about 20% had one in any assay.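 Single-concentration screen, 48 h exposure, 96-well plates. Endpoint: percent growth. Below 10 = active.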 Calls of active or inactive are those of the source.",
  "data": [
    {"system": "U251 CNS", "assay": "NCI-60 one-dose screen, 48 h (100 = growth as untreated, 0 = no growth, -100 = all killed)", "conditions": "10 µM unless noted", "description": "Growth inhibition of the U251 human tumor cell line is measured as a screen for anti-cancer activity. Cells are grown in 96 well plates and exposed to the test compound for 48 hours. Compounds are tested at a single concentration, which is 10^-5 M for most compounds. The reported endpoint is percent growth (GI% or GIPRCNT), where numbers from 0 - 100% represent growth inhibition, and numbers from -100% - 0 represent cell death. For example, a value of 40 represents 60% growth inhibition. A value of 0 means no net growth occurred over the course of the experiment. A value of -40 indicates 40% of cells at the beginning of the experiment died by the end of the experiment. A value of -100 means all cells are dead at the end of the experiment.\nNCI-60 Human Tumor Cell Lines Screen was performed using the standard one-dose NCI protocol, which is described in more detail at https://dtp.cancer.gov/discovery_development/nci-60/default.htm.\nCompounds with GIPRCNT values below 10 were considered active. Activity score was based on GIPRCNT using the following formula: […]\nScore is 0 for GIPRCNT values of 100 or above, 50 for GIPRCNT values of 0, and 100 for GIPRCNT values of -100.", "values": [
      {"smiles": "C[N+](C)(C)c1ncnc2[n-]cnc12", "growth": "91.6% (inactive)"},
      {"smiles": "CCCCCCCCCCCCNC(=S)N/N=C/c1ccccc1O", "growth": "78.4% (inactive)"},
      {"smiles": "CCOC(CNC(=O)c1cccc([N+](=O)[O-])c1)OCC", "growth": "97.6% (inactive)"},
      {"smiles": "O=C(N/N=C/c1c(Cl)cccc1Cl)c1cccc(Nc2ccnc(C(F)(F)F)c2)c1", "growth": "89.6% (inactive)"},
      {"smiles": "C=C(C)[C@@H]1CC[C@]2(C)[C@H](C(=O)C=C3[C@@H]4C[C@](C)(C(=O)N5CCN(C)CC5)CC[C@]4(C)CC[C@]32C)[C@@]1(C)CCC#N", "growth": "-76.7% [100 µM] (active)"},
      {"smiles": "CCCCCn1c(C)cc(/C=C\\c2ccc3cc(C)ccc3[n+]2C)c1C", "growth": "-93.9% (active)"},
      {"smiles": "CCOC(=O)c1nn(C2CCCCO2)c2ccc(NC(=O)CSc3nc4ccccc4c(=O)[nH]3)cc12", "note": "(stereo not given)", "growth": "97.2% (inactive)"},
      {"smiles": "O=C(NCc1ccccc1)C(Cl)Cl", "growth": "99.4% (inactive)"},
      {"smiles": "C[C@H]1[C@H](C)CC[C@]2(COC(=O)CCC(=O)O)CC[C@]3(C)C(=CC[C@@H]4[C@@]5(C)CCCNC(C)(C)[C@@H]5CC[C@]43C)[C@H]12", "growth": "60.7% [100 µM] (inactive)"},
      {"smiles": "CC1(C)S[C@@H]2[C@H](NC(=O)[C@H](C(=O)O)c3cccs3)C(=O)N2[C@H]1C(=O)O", "growth": "94.4% (inactive)"},
      {"smiles": "Cc1cccc([N+](=O)[O-])c1I", "growth": "93.8% (inactive)"},
      {"smiles": "Cc1ncc(C(=O)Nc2ccc(CN3CCN(C)CC3)c(C(F)(F)F)c2)cc1C#Cc1c(N)ncc2ccc(C#N)cc12", "growth": "68.5% (inactive)"},
      {"smiles": "C=C(C)[C@@H]1CC[C@]2(COCCC#N)CC[C@]3(C)[C@H](CC[C@@H]4[C@@](C)(CCCNCCC#N)[C@H](C(=C)C)CC[C@]43C)[C@@H]12", "growth": "5.95% [100 µM] (active)"},
      {"smiles": "C#C[C@]1(O)CC[C@H]2[C@@H]3CC=C4c5nc(Nc6ccc(OC)cc6OC)sc5CC[C@]4(C)[C@H]3CC[C@@]21C", "growth": "-2.51% (active)"},
      {"smiles": "COc1ccc2c(c1)c(-c1noc(-c3cn(C)c4ncc(F)cc34)n1)cn2C", "growth": "76.6% (inactive)"},
      {"smiles": "CC1(C)CC[C@]2(C(=O)O)CC[C@]3(C)C(=CC[C@@H]4[C@@]5(C)C/C(=C/c6ccco6)C(=O)C(C)(C)[C@@H]5CC[C@]43C)[C@@H]2C1", "growth": "-36.1% [100 µM] (active)"},
      {"smiles": "CSc1cccc([N+](=O)[O-])c1", "growth": "109% (inactive)"},
      {"smiles": "C=C(C)[C@@H]1CC[C@]2(C(N)=O)CC[C@]3(C)[C@H](CC[C@@H]4[C@@]5(C)C/C(=C/c6cccnc6)C(=O)C(C)(C)[C@@H]5CC[C@]43C)[C@@H]12", "growth": "9.19% [100 µM] (active)"},
      {"smiles": "C#CC(OC(=O)N(C)C)(c1ccccc1)c1ccc(F)cc1", "note": "(stereo not given)", "growth": "94.8% (inactive)"},
      {"smiles": "CS(=O)(=O)c1cccnn1", "growth": "92.9% (inactive)"},
      {"smiles": "O=C(Nc1cc(-c2cccnc2)nc(NCCCN2CCOCC2)n1)c1cc(Br)cc(C(F)(F)F)c1", "growth": "33.1% (inactive)"},
      {"smiles": "CC(C)CCSc1nc(N)nc2nc[nH]c12", "growth": "100% (inactive)"},
      {"smiles": "C#CCOc1ccc(C2=NN(CC3CC3)C3N=C(Cl)c4ncn(CC5CC5)c4N23)cc1OCC#C", "note": "(stereo not given)", "growth": "70.5% (inactive)"},
      {"smiles": "COc1ccc(-c2c(C)nn3c(NCCN4CCOCC4)cc(C)nc23)cc1OC", "growth": "82.2% (inactive)"},
      {"smiles": "CCCSc1nc(N)nc2nc[nH]c12", "growth": "107% (inactive)"},
      {"smiles": "CC[C@]12C=CCN3CC[C@@]4(c5ccc(OC)cc5N(C)[C@H]4[C@@](O)(C(=O)OC)[C@@H]1OC(=O)CCC(=O)N[C@H](Cc1c[nH]c4ccccc14)C(=O)OC)[C@@H]32", "growth": "3.72% [100 µM] (active)"},
      {"smiles": "O=S(=O)(NCCNc1nccc(-c2c(-c3cccc(F)c3)nc3occn23)n1)c1ccc(C(F)(F)F)cc1", "growth": "92% (inactive)"},
      {"smiles": "CCOc1ccc2sc(NS(=O)(=O)c3ccc(N)cc3)nc2c1", "growth": "99.5% (inactive)"},
      {"smiles": "CC1Cc2c(Cl)ncnc2N(C)c2ccccc21", "note": "(stereo not given)", "growth": "19.6% (inactive)"},
      {"smiles": "CCN(CC)CCCCCCNc1cccc2cc(Br)cnc12", "growth": "81.2% (inactive)"},
      {"smiles": "O=C1/C(=C\\c2cccn2Cc2ccccc2)c2ccccc2N1c1c(Cl)cccc1Cl", "growth": "74.8% (inactive)"},
      {"smiles": "Nc1ccc2c(c1)Cc1cc(NC(=O)C(F)(F)F)ccc1-2", "growth": "96.2% (inactive)"},
      {"smiles": "O=C(Nc1cccnc1)c1ccc2ccc3ccc(C(=O)Nc4cccnc4)nc3c2n1", "growth": "12.2% (inactive)"},
      {"smiles": "CCN1CCN(CC(=O)Nc2nc3ccc(NCc4ccc(Cl)cc4)cc3s2)CC1", "growth": "58.2% (inactive)"},
      {"smiles": "O=C(Nc1ccccc1)Nc1ccc(C(=O)/C=C/c2ccc(N3CCCC3)cc2)cc1", "growth": "66% (inactive)"},
      {"smiles": "O=C(N=c1n(-c2ccccc2)nc2n1CCN2C1=NCCN1C(=O)c1ccc(Cl)cc1)c1ccc(Cl)cc1", "growth": "72.8% (inactive)"},
      {"smiles": "COc1ccc2nc3c(cc2c1)C(=O)CC(C(F)(F)F)C3", "note": "(stereo not given)", "growth": "84.7% (inactive)"},
      {"smiles": "COc1c(C(C)=O)c(OCCCCOc2c(C(C)=O)c(OC)c3ccoc3c2OC)c(OC)c2occc12", "growth": "79.9% (inactive)"},
      {"smiles": "CCn1cc(-c2[nH]c(=S)ncc2-c2ccc(Cl)cc2)c(-c2ccc(Br)cc2)n1", "growth": "74.3% (inactive)"},
      {"smiles": "CCN(CC)CCCNCc1cc(-c2ccccc2)nc2ccccc12", "growth": "21.5% (inactive)"}
    ]}
  ]
}
